Screening data (PubChem)
The list is not random: actives were taken first. Their share in the collection is about 3.3%.
Tau fibril FP – blocks human tau fibril formation measured by polarization | K18 P301L tau heparin fibrillization, Alexa594 FP, 6 h | Potency, µM (doses to about 57.7 µM), inactives show at the top dose activity, negative = inhibition, most hits filed as inhibitors | hit rate 0.39% among 280,000 | AID 1468; note: nearly all actives have a fitted effect of over 55% in size
Target sequence (P10636 561-689 P618L limits assumed): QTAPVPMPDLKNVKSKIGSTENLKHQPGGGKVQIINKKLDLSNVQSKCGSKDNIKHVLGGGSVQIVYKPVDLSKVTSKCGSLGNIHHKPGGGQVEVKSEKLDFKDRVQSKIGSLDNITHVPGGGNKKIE
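FP of Alexa 594-tau after heparin (20 uM) induction. Substrate: human K18 P301L, 15 uM unlabeled, 0.24 uM labeled. Buffer 100 mM sodium acetate pH 7. 6 hr, 37 C.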
Tau ThT inhib – inhibitors of human tau fibril formation, thioflavin T binding | P10636 | recombinant tau K18 P301L, heparin-induced fibrillization, ThT fluorescence | Potency, µM (series often up to 57.4 µM), for inactives: at the top dose activity, negative = inhibition, actives largely listed as inhibitors | hit rate 2.1% among 270,000; note: nearly all actives have a fitted effect of over 55% in size
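Heparin-induced (20 uM) aggregation of recombinant human K18 P301L tau, 15 uM unlabeled with 0.24 uM labeled, pH 7 acetate buffer, 6 hr at 37 C with compound. Fibrils quantified by 30 uM ThT fluorescence after 1 hr ambient incubation.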
Luc counter – blocks Kinase-Glo luciferase, a counter-screen artifact | Q27757 | Kinase-Glo luciferase, ATP luminescence, 8 min | Potency, µM (series often up to 38.3 µM), for the others: at the highest dose activity change, negative = inhibition, hits mostly inhibitors | hit rate 0.28% among 200,000 | AID 1379; note: nearly all actives have a fitted effect of over 60% in size
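Compounds were added to a substrate mix at pH 7.2 (50 mM imidazole, 10 uM ATP, within the enzyme's linear range), followed by Kinase-Glo detection reagent; luminescence was measured after 8 minutes at ambient temperature.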
NPSR antag – antagonists of human neuropeptide S receptor cAMP signaling; Q6W5P4; CHO-NPSR cells, cAMP TR-FRET, antagonist mode; Potency, µM (highest dose often 38.3 µM), without a hit: at the top dose activity change, negative = inhibition, actives largely listed as inhibitors; hit rate 1% among 220,000; AID 1461; note: nearly all actives have a fitted effect of over 50% in size
Target sequence (Q6W5P4 whole entry, looked up): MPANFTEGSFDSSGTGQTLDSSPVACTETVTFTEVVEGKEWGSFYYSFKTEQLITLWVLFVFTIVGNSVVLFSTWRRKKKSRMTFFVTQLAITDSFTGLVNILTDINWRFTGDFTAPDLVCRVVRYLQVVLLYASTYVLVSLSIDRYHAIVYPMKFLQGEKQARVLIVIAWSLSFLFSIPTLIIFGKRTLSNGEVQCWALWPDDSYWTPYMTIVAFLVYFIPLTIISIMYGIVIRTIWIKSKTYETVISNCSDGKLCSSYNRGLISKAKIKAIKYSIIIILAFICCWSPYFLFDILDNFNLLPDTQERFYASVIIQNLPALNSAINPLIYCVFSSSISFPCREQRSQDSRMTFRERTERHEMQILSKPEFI
Tau fluor cs – counter-screen for tau fibril formation inhibitors. AID 1463. tau K18 P301L Alexa594 fluorescence, heparin fibrillization. Potency, µM (highest dose often 57.7 µM), for inactives: at the highest dose activity change, negative = decrease. hit rate 0.93% among 280,000; note: nearly all actives have a fitted effect of over 55% in size
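Human tau K18 P301L (15 uM unlabeled, 0.24 uM Alexa 594-labeled) in 100 mM sodium acetate pH 7 with 20 uM heparin, 6 hr at 37 C. ThT 30 uM added, 1 hr ambient; Alexa 594 FP and total fluorescence read at 555/632 nm.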
* = called active by the depositor; ! = repeats disagree; [ ] = another dose, or the depositor's remark. Calls come from the whole dose curve; as a rule, active = well fitted curve in the direction sought with a large enough effect; inconclusive = small, poorly fitted or top-dose-only effect, or another doubt; inactive = no such curve, though single readings can be large; an effect the other way counts as inactive or inconclusive. % is set by controls: 0 for no effect and ±100 for the full control effect; potency is the fitted concentration of half-maximal effect.

What do the screens show for `Cc1cc2cc(C=C(C#N)C#N)c(Cl)nc2cc1C`?
Tau fibril FP: inconclusive; Tau ThT inhib: 3.2µM*; Luc counter: -5%; NPSR antag: -58%; Tau fluor cs: -13%

How did O=C(CN1c2ccccc2Sc2ccccc21)NNC(=S)Nc1ccc(Cl)cc1 do in these assays?
NPSR antag: -10%

Results for CN1/C(=C\C=C2/C(=O)Oc3ccccc3C2=O)C(C)(C)c2ccccc21 ?
Tau fibril FP: 13%; Tau ThT inhib: inconclusive; Luc counter: 1%; NPSR antag: -17%; Tau fluor cs: inconclusive

How did O=C(Nc1nc2ccc(Cl)cc2s1)c1ccc(N2CCCCC2)c([N+](=O)[O-])c1 do in these assays?
Tau fibril FP: -19%; Tau ThT inhib: 1.3µM*; Luc counter: 0%; NPSR antag: -2%; Tau fluor cs: -15%

Results for O=C(NCc1cccnc1)C1CCN(S(=O)(=O)c2cccnc2)CC1 ?
Tau fibril FP: 1%; Tau ThT inhib: -2%; Luc counter: -6%; NPSR antag: 7%[46.1 µM]; Tau fluor cs: -6%

How did CC(C)N1CC=C2C(C#N)=C(N)C(C#N)(C#N)C(c3ccccc3)C2C1 (stereo not drawn) do in these assays?
Tau fibril FP: inconclusive; Tau ThT inhib: inconclusive; Luc counter: -2%; NPSR antag: -6%[46.1 µM]; Tau fluor cs: -18%

Results for Cc1ccc(-c2csc(-c3c[nH]c4ccccc34)n2)c(C)c1 ?
Tau fibril FP: inconclusive; Tau ThT inhib: 14µM*; Luc counter: -4%; NPSR antag: -1%[46.1 µM]; Tau fluor cs: 10µM*[quencher]

Results for CC(C)(C)OC(=O)COc1cc(O)c2c(=O)cc(-c3ccccc3)oc2c1 ?
Tau fibril FP: -16%; Tau ThT inhib: -9%; NPSR antag: -28%[46.1 µM]; Tau fluor cs: inconclusive

What do the screens show for `COc1cc(C2Nc3cccc4cccc(c34)N2)cc(OC)c1O`?
Tau fibril FP: inconclusive; Tau ThT inhib: 16µM*; Luc counter: -19%; NPSR antag: -8%[46.1 µM]; Tau fluor cs: 4.5µM*[quencher]

Results for COc1ccc(C2C=C(c3ccccc3)Nc3nc(NC(=O)/C=C/c4ccc(Cl)cc4)nn32)cc1 (stereo not drawn) ?
Tau fibril FP: 11%; Tau ThT inhib: -4%; Tau fluor cs: 2%

What do the screens show for `COc1ccc(CNC(=O)C2CCN(c3nnc(-n4cccc4CNc4ccc(C)cc4)s3)CC2)c(OC)c1`?
Tau fibril FP: -1%; Tau ThT inhib: inconclusive; Tau fluor cs: -25%

What do the screens show for `Nc1c(N2CCOCC2)cc(Cl)c2nonc12`?
Tau fibril FP: inconclusive; Tau ThT inhib: 16µM*; Luc counter: -6%; NPSR antag: 1%[46.1 µM]; Tau fluor cs: -25%

What do the screens show for `CN1C(=O)C2(NC(=O)c3ccccc3N2C)c2ccccc21` (stereo not drawn)?
Tau fibril FP: -1%; Tau ThT inhib: -1%; NPSR antag: 11%; Tau fluor cs: -2%

What do the screens show for `CCOc1cc(/C=C2/C(=O)N(c3ccccc3)N=C2C)ccc1OC(=O)c1cccs1`?
Tau fibril FP: 3%; Tau ThT inhib: inconclusive; Luc counter: -3%; NPSR antag: -15%[46.1 µM]; Tau fluor cs: -23%

Results for CCOc1ccc(N=C/C=C/c2ccccc2)c(O)c1 ?
Tau fibril FP: inconclusive; Tau ThT inhib: 4.5µM*; NPSR antag: 25%; Tau fluor cs: inconclusive

Results for COC(=O)c1ccc(NS(=O)(=O)c2ccc3[nH]c4c(c3c2)CCCC4)cc1 ?
Tau fibril FP: -14%; Tau ThT inhib: 1%; Tau fluor cs: 10µM*[quencher]

How did CCN(c1ccccc1)S(=O)(=O)c1ccc2[nH]cc(C(=O)NCc3ccc(C)cc3)c(=O)c2c1 do in these assays?
Tau fibril FP: 3.5µM*; Tau ThT inhib: 11%; Tau fluor cs: inconclusive
